# Assay results reported in the supplement of paper PMC3545927.
# This is one part of the list. How many sequences the whole screen found active is unknown.
# Target: furin, P09958
# Experiment: furin cleavage Z-score vs untreated control; higher = more cleavage, active = 3.5 or more, inactive = 1 or less, 8 variable residues between constant flanks
# Summary of the method: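 Furin-free reactions served as the baseline for the cleavage Z-score, which is the log read count lowess-adjusted and scaled by median absolute deviation. Counts came from released DNA, adapter-tagged by PCR and sequenced. Purified furin had cut 8-mer peptides fused to a cDNA oligonucleotide on magnetic beads during 7.5, 15 or 30 min at 1:10 enzyme:substrate.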
# 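Also: purified furin at 1:10 enzyme:substrate in 50 mM HEPES pH 7.5.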
# Sequence of furin, P09958 (P09958 whole entry): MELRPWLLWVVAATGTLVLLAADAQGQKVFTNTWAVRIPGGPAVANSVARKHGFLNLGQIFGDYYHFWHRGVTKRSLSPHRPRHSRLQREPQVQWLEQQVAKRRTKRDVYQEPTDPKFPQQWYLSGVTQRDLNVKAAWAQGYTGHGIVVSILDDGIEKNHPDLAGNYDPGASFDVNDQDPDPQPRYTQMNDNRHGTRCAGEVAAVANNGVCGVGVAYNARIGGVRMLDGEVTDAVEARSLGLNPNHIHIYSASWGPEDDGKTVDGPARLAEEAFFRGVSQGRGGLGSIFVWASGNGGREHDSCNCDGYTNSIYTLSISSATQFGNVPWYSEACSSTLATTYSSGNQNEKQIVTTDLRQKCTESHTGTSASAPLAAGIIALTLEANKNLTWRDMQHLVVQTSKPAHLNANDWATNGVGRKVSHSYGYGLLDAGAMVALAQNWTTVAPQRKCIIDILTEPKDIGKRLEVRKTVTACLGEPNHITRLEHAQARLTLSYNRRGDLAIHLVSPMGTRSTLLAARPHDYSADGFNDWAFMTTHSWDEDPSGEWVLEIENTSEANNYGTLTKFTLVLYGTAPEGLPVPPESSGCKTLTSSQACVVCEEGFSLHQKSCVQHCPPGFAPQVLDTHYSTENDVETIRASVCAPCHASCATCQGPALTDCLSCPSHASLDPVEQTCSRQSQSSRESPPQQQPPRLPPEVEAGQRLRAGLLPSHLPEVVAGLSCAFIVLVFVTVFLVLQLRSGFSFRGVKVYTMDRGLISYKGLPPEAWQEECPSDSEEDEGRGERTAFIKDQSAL
Sequence,furin cleavage Z-score (7.5 min),furin cleavage Z-score (15 min),furin cleavage Z-score (30 min)
CAAARALAHGAGNASASA [HC234],0.0166 (inactive),-0.81 (inactive),0.0305 (inactive)
CAEVPCHRPTAGNASASA [HC2418],0.387 (inactive),-0.0389 (inactive),0.307 (inactive)
CASTSCSAHLAGNASASA [HC2517],0.382 (inactive),1.16,0.668 (inactive)
CAAEITGHVKAGNASASA [HC1177],0.655 (inactive),2.37,0.185 (inactive)
CARDRRQATEAGNASASA [FS-1692],3.4,4.98 (active),3.64 (active)
CARPRRSPAQAGNASASA [FS-1764],9.55 (active),11 (active),8.87 (active)
CARPRRSSTQAGNASASA [FS-3025],6.4 (active),8.65 (active),6.89 (active)
CARPRRPASPAGNASASA [FS-2581],0.54 (inactive),-0.0908 (inactive),-2 (inactive)
CADARRSPDQAGNASASA [FS-2627],-0.496 (inactive),-1.36 (inactive),-0.54 (inactive)
CARPRRSTSPAGNASASA [FS-3026],10.5 (active),9.5 (active),8.81 (active)
CARDLAVAVEAGNASASA [HC643],1.07,-0.796 (inactive),1.14
CARPRRRYYPAGNASASA [FS-1763],0.0891 (inactive),0.798 (inactive),-1.17 (inactive)
CARPRRGSTAAGNASASA [FS-2743],0.592 (inactive),0.93 (inactive),0.391 (inactive)
CAEVPCHRPHAGNASASA [HC2415],0.403 (inactive),-0.336 (inactive),0.894 (inactive)
CAADAILHTPAGNASASA [HC269],0.255 (inactive),-1.84 (inactive),-0.719 (inactive)
CAIEPRSFSQAGNASASA [TR3],-0.606 (inactive),-1.14 (inactive),-0.409 (inactive)
CATTPKSGSWAGNASASA [HC51],-0.56 (inactive),-0.574 (inactive),-0.879 (inactive)
CARPRRYLYQAGNASASA [FS-2285],3.25,3.5,5.12 (active)
CARPRRSIVFAGNASASA [FS-3229],4.51 (active),5.67 (active),7.41 (active)
CAKPARLIVFAGNASASA [HC1448],0.00411 (inactive),-1.12 (inactive),-1.48 (inactive)
CASRPCSAHLAGNASASA [HC2493],0.596 (inactive),1.57,0.79 (inactive)
CARRDRSTSIAGNASASA [FS-3203],-0.171 (inactive),0.756 (inactive),1.79

Sequence,furin cleavage Z-score (7.5 min),furin cleavage Z-score (15 min),furin cleavage Z-score (30 min)
CARRRRSSSTAGNASASA [FS-3068],8.2 (active),7.85 (active),5.87 (active)
CALRKRSSSTAGNASASA [FS-3179],0.00727 (inactive),0.0326 (inactive),-0.921 (inactive)
CADDEVVTSTAGNASASA [HC2291],0.608 (inactive),0.354 (inactive),-0.134 (inactive)
CARRSRAASVAGNASASA [FS-1839],1.46,1.72,3.72 (active)
CARSFRTASVAGNASASA [FS-3078],0.727 (inactive),0.141 (inactive),1.09
CARRNRSTSTAGNASASA [FS-2072],4.22 (active),6.96 (active),4.29 (active)
CARRRRSSSVAGNASASA [FS-2299],3.15,3.17,3.52 (active)
CAMEECDQHLAGNASASA [HC32],-1.25 (inactive),-0.295 (inactive),0.17 (inactive)
CAGKAIPLEVAGNASASA [HC849],-0.874 (inactive),-0.849 (inactive),-0.983 (inactive)
CAEVVGSTWVAGNASASA [HC122],-0.227 (inactive),0.0769 (inactive),0.871 (inactive)
CASTDCSAHLAGNASASA [HC2511],-0.745 (inactive),-1.14 (inactive),1.19
CAAPARERRGAGNASASA [FS-6],7.34 (active),8.29 (active),7.48 (active)
CAPGHLRRRGAGNASASA [FS-1046],-0.0765 (inactive),0.0326 (inactive),0.261 (inactive)
CAVIPVRRRGAGNASASA [HC730],-0.464 (inactive),0.132 (inactive),-0.326 (inactive)
CALFRRRRRGAGNASASA [FS-606],5.12 (active),5.02 (active),5.06 (active)
CATPPRERRGAGNASASA [FS-1095],-0.768 (inactive),-0.415 (inactive),-0.163 (inactive)
CAAPKRRRRGAGNASASA [FS-323],4.98 (active),4.92 (active),3.74 (active)
CAPHRRRRRGAGNASASA [FS-555],5.9 (active),4.87 (active),5.4 (active)
CAHGLVSFLVAGNASASA [HC542],0.693 (inactive),-0.401 (inactive),0.576 (inactive)
CAVDYPYRLWAGNASASA [HC465],0.139 (inactive),0.651 (inactive),1.32
CATGPCSGSWAGNASASA [HC1856],-0.371 (inactive),-0.739 (inactive),-1.48 (inactive)
